Screening data (PubChem)
Cruzain inh Det: inhibitors of Trypanosoma cruzi cruzain with detergent. P25779. purified cruzain, Z-FR-AMC fluorescence, 0.01% Triton. Potency, µM, inactives show max response, negative = inhibition, usual class: inhibitors. actives 0.43% (n = 200,000);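 further: plate controls were neutral wells for no effect and buffer without enzyme for full effect; nearly all actives have a fitted effect of over 40% in size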
Target sequence (P25779 123-467 limits assumed): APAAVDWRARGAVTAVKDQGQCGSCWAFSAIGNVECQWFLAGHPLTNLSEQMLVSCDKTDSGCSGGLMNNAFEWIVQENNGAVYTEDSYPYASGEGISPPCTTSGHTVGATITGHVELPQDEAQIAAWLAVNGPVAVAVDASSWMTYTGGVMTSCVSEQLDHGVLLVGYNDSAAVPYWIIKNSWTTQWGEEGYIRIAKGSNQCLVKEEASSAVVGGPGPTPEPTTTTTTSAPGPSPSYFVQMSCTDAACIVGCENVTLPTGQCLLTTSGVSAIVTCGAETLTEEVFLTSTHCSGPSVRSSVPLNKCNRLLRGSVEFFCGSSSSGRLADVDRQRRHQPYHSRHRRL
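Z-FR-AMC hydrolysis (2 uM substrate) by cruzain (1.5 nM) monitored kinetically at ex 360/em 450 nm after 15 min room-temperature compound exposure; 0.01% Triton X-100, pH 5.5, 5 mM DTT.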
Cruzain inh noDet: inhibitors of Trypanosoma cruzi cruzain without detergent. purified cruzain, Z-FR-AMC fluorescence, no detergent. actives 2.3% (n = 200,000). Potency, µM, for the others: max response, negative = inhibition, hits mostly inhibitors. AID 1476. P25779;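 further: plate controls were enzyme without inhibitor for no effect and buffer without enzyme for full effect; nearly all actives have a fitted effect of over 40% in size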
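Purified cruzain at 1.5 nM, pre-incubated 15 min with compound at room temperature in 100 mM sodium acetate pH 5.5, 5 mM DTT, 0.00005% Triton X-100. Reaction started with 2 uM Z-FR-AMC; AMC fluorescence increase over 60 s gives rate.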
The depositor's hits bear a star; u = inconclusive. Rows were chosen to be rich in hits. Some 2.6% of all compounds tested hit in one or more screens of this group. The call rests on the fitted dose curve; in most records, active means well fitted curve in the direction sought with a large enough effect; inconclusive means small, poorly fitted or top-dose-only effect, or another doubt; inactive means no such curve, though single readings can be large; an effect the other way counts as inactive or inconclusive. Potency means the concentration at half of the fitted maximal effect.

SMILES	Cruzain inh Det	Cruzain inh noDet
O=C(N/N=C/c1cccc([N+](=O)[O-])c1)c1ccc(COc2ccccc2-c2ccccc2)cc1	-7%	20µM*
CCOc1ccc(NC(=O)CSc2nc3c(oc4ccccc43)c(=O)n2CCOC)cc1	-1%	1%
Cc1ccc(C)c2sc(N3CCN(C(=O)C(C)(C)C)CC3)nc12	-3%	5%
Cc1ccc(N=C2NC(=O)/C(=C/c3cn(C)c4ccccc34)S2)cc1C	-5%	13µM*
Cc1cccc(-c2cccc(-c3cc(=O)oc4cc5c(cc34)OCO5)c2)c1	-1%	35µM*
COCCNC(=O)C(OC(=O)c1cccs1)c1ccccc1 (configuration not stated)	8%	12%
C=CCn1c(=O)c2ccc(C(=O)NCc3ccccc3)cc2n(Cc2ccc(Cl)cc2)c1=O	-4%	-28%
COc1cccc(NC(=O)Nc2nnc(-c3ccccc3SCc3ccccc3)s2)c1	5%	3.2µM*
CCOCCc1nn2c(=O)cc(COC(=O)c3ccc(NC(=O)C4CCCCC4)cc3)nc2s1	-1%	2%
O=C(Nc1nc(-c2ccccc2)cs1)c1ccc(S(=O)(=O)N2CCc3ccccc32)cc1	-1%	6.3µM*
COc1ccc(/C=C/C(=O)Nc2cc(S(=O)(=O)N3CCCCC3)ccc2N2CCCCC2)cc1OC	-2%	-28%
O=C(NCC(c1ccco1)S(=O)(=O)c1cccs1)c1c(F)cccc1F (configuration not stated)	-1%	-1%
Cc1cccc(NC(=O)CSc2cn(CC(=O)N3CCC(C)CC3)c3ccccc23)c1C	0%	-8%
COC(=O)c1ccc(/C=N/Nc2nc(-c3ccccc3)cs2)cc1	-6%	13µM*
Cc1cc(C)cc(NC(=O)NCc2noc3ccccc23)c1	-4%	1%
CCOc1ccc(CCNC(=O)C2CCN(C(=O)c3cc4sccc4n3CC)CC2)cc1OCC	-7%	u
COc1ccccc1CNc1ncnc2c1nc1n2CCCC1	-2%	5%
CC1CCN(c2oc(-c3ccc(COc4ccccc4)o3)nc2C#N)CC1	-18%	-28%
COc1ccc(Cn2c(=O)n(Cc3ccco3)c(=O)c3oc4ccccc4c32)cc1	-2%	16%
O=C1CN(C(=O)COC(=O)Cc2ccsc2)c2ccccc2N1	-2%	-3%
Cc1cc(N)c2ccccc2[n+]1CCCCCCCCCCCCCC[n+]1c(C)cc(N)c2ccccc21	13µM*	20µM*
Cc1cc(NC(=O)CSc2nc3ccccc3c(=O)n2-c2ccccc2)no1	11%	-11%
O=C1OC(c2ccccc2)=N/C1=C\N1CCCCC1	-7%	-7%
Cc1ccc(NC2=C(C(=O)c3ccccc3)N(C)S(=O)(=O)c3ccccc32)cc1	-5%	20µM*
COc1cccc(NC(=O)Cn2cc(C(=O)c3ccco3)c3ccccc32)c1	-13%	u
SMILES	Cruzain inh Det	Cruzain inh noDet
COc1ccc2nc(SCC(N)=O)[nH]c2c1	1%	-8%
CCSc1nnc(NC(=O)c2cc(C)on2)s1	-1%	-11%
COc1ccccc1-c1cc(C(=O)Nc2sc3c(c2C#N)CCC(C)C3)c2ccccc2n1 (configuration not stated)	1%	3.2µM*
C=CCN(CC=C)S(=O)(=O)c1ccc(NC(=S)NC(=O)c2ccco2)cc1	-3%	4%
COc1ccc(Oc2ncc3ncc(=O)n(Cc4ccc(F)cc4)c3n2)cc1	-5%	u
COC(=O)c1c(NC(=O)CS(=O)(=O)c2ccc(C)cc2)sc2c1CCCC2	-8%	u
Cc1cc(C)c(NC(=O)Cn2c(=O)n(Cc3ccc(C(=O)NCc4ccco4)cc3)c(=O)c3sccc32)c(C)c1	-5%	12%
C=CCOC(=O)/C(=C/c1ccco1)NC(=O)/C=C/c1ccccc1	28µM*	-28%
O=c1oc(Nc2cccc(F)c2)nc2ccccc12	-3%	-7%
Cc1ccc([N+](=O)[O-])cc1-c1ccc(/C=N\n2nnnc2N)o1	-10%	0%
O=c1[nH]c2cc(Br)cnc2nc1/C=C(\O)c1ccc(F)cc1	4%	25µM*
N/C(CC/C(N)=N/O)=N\O	0%	0%
O=C(CSc1nnc(COc2ccc(Cl)cc2)o1)Nc1ccccc1	-6%	u
Oc1ccc(N=C/C=C/c2ccc(Br)cc2)cc1-c1nc2ccccc2s1	-14%	32µM*
CCn1c2ccccc2c2cc(NC(=O)CSc3nnc(-c4cccc(C)c4)o3)ccc21	7%	7.9µM*
COc1ccc(-n2nc3cc(C)c(NC(=O)COc4cccc(C)c4)cc3n2)cc1	0%	10%
COc1cc(SC#N)ccc1N=Cc1c(C)[nH]n(-c2ccc(Cl)cc2)c1=O	0%	20µM*
N=C(N)SCCCN	0%	-5%
N#CC(C(=O)NC1CCCCC1)c1nc2ccccc2nc1N1CCOCC1 (configuration not stated)	2%	1%
COC(=O)c1sccc1NC(=O)/C=C/c1ccc(Cl)cc1	-2%	3%
Cc1ccccc1OCc1nnc(SCC(=O)Nc2ccc3nc(SCC(=O)Nc4ccccc4)sc3c2)n1C	0%	25µM*
Cc1nnc(N2CCN(C(=O)Nc3cccc(C(F)(F)F)c3)CC2)c2nn(-c3ccccc3)c(C)c12	-3%	-13%
CCCOC(=O)c1ccc(NC(=O)C2CC(=O)N(c3ccc(C)cc3)C2)cc1 (configuration not stated)	-1%	-3%
COc1ccccc1C(=O)N1CCC(c2c[nH]c3ccccc23)(c2c[nH]c3ccccc23)CC1	-3%	-21%
CSc1ccc(C(=S)N2CCN(C)CC2)cc1	3%	11%
SMILES	Cruzain inh Det	Cruzain inh noDet
Cc1ccc(NC(=O)c2cc(-c3ccc(C)o3)nc3ccccc23)cc1	0%	-20%
N#CCSc1nc2ccc(N3CCCCC3)cc2c(=O)n1Cc1ccccc1	-1%	25µM*
O=C(Cc1ccccc1)Nc1nc2ccccc2[nH]1	0%	2%
O=C(Nc1ccc(-c2nc3ccccc3s2)c(O)c1)c1ccc(Br)cc1	0%	1%
CCOc1ccc(S(=O)(=O)Nc2ccc3c(c2)c2c(n3S(=O)(=O)c3ccc(OCC)cc3)CCCC2=O)cc1	-1%	7.9µM*
O=C(CSc1nc(O)cc(=O)[nH]1)Nc1ccc2c(c1)CCC2	-11%	16µM*
Cc1ccc(NC(=O)CSc2nsc(SCC(=O)Nc3ccc(C)cc3C)c2C#N)c(C)c1	-8%	10µM*
Cc1cc2c(cc1C)CSC(c1ccc3ccccc3c1O)SC2	0%	25µM*
O=C(O)c1ccc(N2C(=O)CC(SC(=Nc3ccccc3)Nc3ccccc3)C2=O)cc1 (configuration not stated)	-2%	-2%
O=C(Cn1nnc(-c2ccc(Cl)cc2)n1)NCCC1=CCCCC1	10%	20µM*
CN(C)c1nc(N(C)C)nc(N(C)C)n1	4%	-2%
CCc1noc(-c2ccc(N(C)Cc3ccc(OC)cc3)c([N+](=O)[O-])c2)n1	-4%	13%
